Test results as given in PubChem BioAssay (EPA / NIEHS).
Where “and” joins values, the source holds several entries; their conditions need not be identical. Equal entries are not always repeated. More than one record can exist for a structure, and the calls need not agree. Calls of active or inactive are those of the source. Rule for the calls: active = hit-call score of the fitted dose curve at least 0.9, where 1 is the maximum; inactive = score below 0.9.

Test: CCTE_Shafer_MEA_dev_per_burst_spike_percent: CCTE's Neural Network Formation Assay for Percent of Spikes in a Burst, Shafer Lab (AID 2284032)
Protocol: CCTE_Shafer_MEA_dev assay is conducted using Axion Biosystems 48 well microelectrode array (MEA) plates and Maestro recording system. Each well of the MEA plate contains a grid of 16 microelectrodes embedded in the culture surface. Electrically active cells, such as neurons, can be cultured over the electrodes, and electrical activity in these cells can be recorded extracellularly. The spontaneous firing of neurons is captured from each electrode on a microsecond timescale providing both temporally and spatially precise data. […] The CCTE_Shafer_MEA_dev assay uses primary cultures of rat cortical neurons. Recordings are made on days post-plating 5, 7, 9 and 12. As these cultures mature over time, neural networks develop functional activity and form cohesive networks in which electrical activity can be highly coordinated. CCTE_Shafer_MEA_dev_per_burst_spike_percent is 1 of 19 assay components of the CCTE_Shafer_MEA_dev assay. It measures the percentage of spikes (action potential firings) in a single-electrode burst (temporally-clustered group of spikes) as the total number spikes in bursts divided by the total number of spikes during a recording in a microelectrode array (MEA) using Axion Biosystems Maestro 768 channel amplifier with the AxIS adaptive spike detector. The percent of spikes in bursts is averaged across the actively bursting electrodes to report a well-mean value. To collapse across multiple recordings made on days post-plating 5, 7, 9 and 12, the trapezoidal area-under-the-curve of the component is calculated.Data from the assay component CCTE_Shafer_MEA_dev_per_burst_spike_percent was analyzed into 1 assay endpoint. This assay endpoint, CCTE_Shafer_MEA_dev_per_burst_spike_percent, was analyzed in the negative analysis fitting direction relative to DMSO as the negative control and baseline of activity. Using a type of functional reporter, gain or loss-of-signal activity can be used to understand electrical activity.
On the day prior to culture, each well was coated thoroughly with 150 uL of 0.05% polyethyleneimine (PEI, Sigma Cat P3143) in 50 mM HEPES (Sigma Cat H7523) at a pH of 8. The plate was incubated at 37C for one hour. PEI was rinsed out with 500 uL of sterile water three times. Plates were stored at 4C until the day of culture. This culture was plated at a seeding density of 1.5 x 10^5 cells/well on a 48-well MEA plate, prepared as described above. Cells were administered via a 25 uL media/laminin ([…]; Sigma Cat L2020-1MG) drop directly onto the microelectrode array, as adding the cells with the laminin results in better attachment than pre-coating with laminin. After 2 hours, an additional 475 uL of cortical media was added and the cells returned to the incubator. Exposure starts at day 0 of plating and is continued over twelve days of network development until the experiment is terminated. Cells are fed with fresh medium on DIV 5 and 9, following the recordings on those days. The entire volume of media in the well is exchanged and any vehicle or compound treatment is renewed. Complete details are found in OP-NHEERL/ISTD/SBB/TJS/2015-03-r0 (available on request, email shafer.tim@epa.gov). Measurement of the electrical activity is non-invasive, and recordings can be made from the same plate over multiple different days of the culture. In cortical neurons, this allows for the measurement of extracellular action potentials over the period during which networks form in the MEA plate.

Q: For `CS(=O)(=O)c1cc(C(F)(F)F)ccc1C(=O)c1cnoc1C1CC1`, which outcome is on record?
A: inactive

Q: With `COC(=O)N(C(=O)N1CO[C@@]2(C(=O)OC)Cc3cc(Cl)ccc3C2=N1)c1ccc(OC(F)(F)F)cc1` as the compound, how does the AC50 read?
A: 23.1 µM (active)

Q: Which results are given for `CC1(C)C(C=C(Cl)Cl)C1C(=O)OC(C#N)c1cccc(Oc2ccccc2)c1` (configuration not stated)?
A: outcome: inactive; AC50: 10 µM (active)

Q: Which outcome does the source give for `CS(=O)(=O)c1ccc(C(=O)C2C(=O)CCCC2=O)c([N+](=O)[O-])c1` here?
A: inactive

Q: Which AC50 does the source give for `C=C(C)CN(CC)c1c([N+](=O)[O-])cc(C(F)(F)F)cc1[N+](=O)[O-]` here?
A: 18.6 µM (active)

Q: With `CO/N=C(/C1=NOCCO1)c1ccccc1Oc1ncnc(Oc2ccccc2Cl)c1F` as the compound, how does the AC50 read?
A: 1.75 µM (active) and 1.24 µM (active)

Q: Which outcome does the source give for `CC(C)=CC1C(C(=O)OCc2coc(Cc3ccccc3)c2)C1(C)C` (configuration not stated) here?
A: inactive

Q: Which outcome does the source give for `COP(=S)(OC)Oc1ccc([N+](=O)[O-])c(C)c1` here?
A: inactive

Q: With `CC(C)(C)C(=O)C(Oc1ccc(Cl)cc1)n1cncn1` (configuration not stated) as the compound, how does the AC50 read?
A: 41.3 µM (active)

Q: With `Cc1c(COC(=O)[C@@H]2[C@H](/C=C(\Cl)C(F)(F)F)C2(C)C)cccc1-c1ccccc1` as the compound, how does the AC50 read?
A: 1.65 µM (active) and 1.51 µM (active)

Q: For `CCOP(=O)(OCC)Oc1nc(Cl)c(Cl)cc1Cl`, which outcome is on record?
A: inactive

Q: What about the AC50 of the same compound?
A: 1.39 µM (active) and 15 µM (active)

Q: For `O=C(Nc1ccccc1-c1ccc(Cl)cc1)c1cccnc1Cl`, which outcome is on record?
A: inactive

Q: And the AC50?
A: 9.36 µM (active)

Q: Which AC50 does the source give for `CCN(CC)c1nc(C)cc(OP(=S)(OC)OC)n1` here?
A: 30.9 µM (active)

Q: Which AC50 does the source give for `O=C1C2CC=CCC2C(=O)N1SC(Cl)(Cl)Cl` (configuration not stated) here?
A: 16.7 µM (active) and 15.7 µM (active)

Q: With `CC1(C)C(C(=O)OC(C#N)c2cccc(Oc3ccccc3)c2)C1(C)C` (configuration not stated) as the compound, how does the AC50 read?
A: 12.6 µM (active)

Q: With `N#CN=C1SCCN1Cc1ccc(Cl)nc1` as the compound, how does the outcome read?
A: inactive

Q: Which outcome does the source give for `CCNC(=O)NC(=O)C(C#N)=NOC` here?
A: inactive

Q: With `CCSC(=O)N1CCCCCC1` as the compound, how does the outcome read?
A: inactive

Q: With `CCOC(=O)C(C)OC(=O)c1cc(Oc2ccc(C(F)(F)F)cc2Cl)ccc1[N+](=O)[O-]` (configuration not stated) as the compound, how does the outcome read?
A: inactive

Q: For `CN/C(=N\[N+](=O)[O-])NCc1cnc(Cl)s1`, which outcome is on record?
A: inactive

Q: With `COP(=S)(OC)SCn1nnc2ccccc2c1=O` as the compound, how does the outcome read?
A: inactive

Q: With `COP(=O)(OC)O/C(C)=C/C(=O)N(C)C` as the compound, how does the outcome read?
A: inactive

Q: For `CNC(=O)Oc1cccc2ccccc12`, which AC50 is on record?
A: 15 µM (active)

Q: For `CCCN(CC)CC1COC2(CCC(C(C)(C)C)CC2)O1` (configuration not stated), which AC50 is on record?
A: 0.335 µM (active)
